Measurements as given in PubChem BioAssay.
Active and inactive are the calls of the source.

How the values were obtained:
Albumin (Bos taurus) = Albumin (Bos taurus) (UniProt P02769); assay: bovine serum albumin binders on microarray, profiling panel, artefact control for SMM control protein annotation, biochemical, small-molecule microarray, Alexa647 label, 635/667 nm fluorescence (AID 1118); details: BSA-A647 binding, fluorescence 635 nm, higher = more signal;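 note: score merges 667 nm emission intensity and signal-to-noise per printed compound spot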
[1] = small-molecule microarray binders of probe aXIP, primary screen, biochemical, NeuroSMM set, 635/667 nm fluorescence (AID 1119); details: higher = more signal, called active from +8 up or from −8 down;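 note: probe is the protein aXip251-270 applied at 1 µg/mL to compound-printed slides; binding of probe to printed compounds measured as 667 nm fluorescence plus signal to noise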
[2] = small-molecule binders of probe aNOTCH3, primary screen, biochemical, small-molecule microarray, 635/667 nm fluorescence (AID 1120); details: higher = more signal;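 note: probe is a biotin-tagged antibody raised against NOTCH3 rather than NOTCH3 protein; score merges spot fluorescence near 667 nm with spot signal to noise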
[3] = small-molecule binders of probe aNOTCH2, primary screen, biochemical, small-molecule microarray, 635/667 nm fluorescence (AID 1121); details: higher = more signal;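 note: score merges feature fluorescence read at 667 nm with its signal to noise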
[4] = target: Carbonic anhydrase 2 (Homo sapiens) (UniProt P00918); assay: CAII small-molecule binders, profiling panel, biochemical, small-molecule microarray, Alexa647-labelled CAII (AID 1122); details: CAII-A647 binding fluorescence, higher = more signal
[5] = COS7 lysate on small-molecule microarray, probe aHis, 635 nm (AID 1123); details: COS7 cell lysate, fluorescence, higher = more signal;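 note: z-score combines 667nm fluorescence intensity with signal-to-noise per printed compound spot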
[6] = compound binding in COS7 lysate, probe aLAP1, primary screen, cell lysate, small-molecule microarray (AID 1124); details: probe aLAP1, fluorescence, higher = more signal;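 note: lysate comes from COS7 cells expressing LAP1 and is applied at 0.3 µg/mL; score merges spot fluorescence near 667 nm with signal-to-noise over triplicate slides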
Sam68 (KHDRBS1) = assay: Sam68 small-molecule binders, primary screen, biochemical, small-molecule microarray, 635 nm fluorescence (AID 1125); details: small-molecule microarray binding, higher = more signal;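 note: score merges 667 nm channel intensity with signal to noise over triplicate slides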
[7] = test system: Chordin-like protein 2 (CHRDL2); assay: CHRDL2 small-molecule binders, primary screen, biochemical, small-molecule microarray, 635 nm fluorescence (AID 1126); details: small-molecule microarray binding, fluorescence 635 nm; higher = more signal;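 note: printed compound slides probed with Chrdl2 protein at 4 µg/mL for 1 h at 4 C; score merges 667 nm emission intensity with signal to noise over three replicate slides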
[8] = target: Concanavalin-A (Canavalia ensiformis) (UniProt P02866); assay: ConA small-molecule binders, primary screen, artefact control for SMM control protein annotation, biochemical, small-molecule microarray, Alexa647 label, 635 nm (AID 1127); details: ConA-A647 binding fluorescence, higher = more signal;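 note: z combines 667 nm emission intensity with signal-to-noise across three replicate slides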
[9] = anti-His antibody binders, primary screen, artefact control for SMM control protein annotation, biochemical, small-molecule microarray, 635 nm fluorescence (AID 1128); details: anti-His Alexa647 antibody binding, higher = more signal;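 note: score merges feature fluorescence with signal-to-noise for each printed compound spot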
[10] = test system: Human papillomavirus type 1a E7 protein (residues 1-88); assay: HPV1a E7 small-molecule binders, primary screen, biochemical, small-molecule microarray, residues 1-88, 635 nm (AID 1129); details: small-molecule microarray binding, fluorescence 635 nm; higher = more signal
[11] = target: Focal adhesion kinase 1 (Homo sapiens) (UniProt Q05397); assay: small-molecule microarray binders of FAK, primary screen, biochemical, 635/667 nm fluorescence, BSA, DTT (AID 1130); details: PTK2 binding, 635 nm fluorescence, higher = more signal;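 note: composite of spot emission at 667 nm and signal to noise over triplicate slides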
[12] = test system: Fibrinogen (Alexa647-labelled); assay: fibrinogen binders on compound microarrays, profiling panel, artefact control for SMM control-protein annotation, biochemical, small-molecule microarray, 635/667 nm fluorescence (AID 1131); details: fibrinogen-A647 binding fluorescence, higher = more signal;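 note: z-score merges 667 nm fluorescence with per-spot signal-to-noise over triplicate slides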
[13] = target: Follistatin (Homo sapiens) (UniProt P19883); assay: follistatin binders on small-molecule microarrays, primary screen, biochemical, small-molecule microarray, 635/667 nm fluorescence (AID 1132); details: FST binding, 635 nm fluorescence, higher = more signal
[14] = target: Fibroblast growth factor 2 (Homo sapiens) (UniProt P09038); assay: FGF2 binders on small-molecule microarrays, primary screen, biochemical, small-molecule microarray, 635/667 nm fluorescence (AID 1133); details: small-molecule microarray binding, FGF2, fluorescence 635/667; higher = more signal
[15] = mitochondrial membrane potential change in A549 cells, profiling panel, cell-based, JC-1 fluorescence, basal, 24 h, 100 nL (AID 1138); details: higher = more signal;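 note: A549 lung adenocarcinoma cells under basal conditions with no added stimulus; test concentration not given here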
Lefty1 = Lefty1 binders on small-molecule microarrays, primary screen, biochemical, small-molecule microarray, 635/667 nm fluorescence (AID 1139); details: small-molecule microarray binding, fluorescence 635/667; higher = more signal
[16] = test system: wheat germ agglutinin (Triticum aestivum), Alexa647-labelled; assay: wheat germ agglutinin binders on compound microarrays, profiling panel, artefact control for SMM control-protein annotation, biochemical, small-molecule microarray, 635/667 nm fluorescence (AID 1140); details: WGA-A647 binding, 635 nm fluorescence, higher = more signal;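 note: score merges 667 nm feature emission with signal to noise over triplicate slides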
[17] = target: Luciferin 4-monooxygenase (Photinus pyralis) (UniProt P08659); assay: firefly luciferase enzyme inhibitors, primary screen, biochemical, luminescence, purified enzyme, 2006 set (AID 1141); details: SteadyGlo luminescence, 30 min, higher = more signal, called active from +8 up or from −8 down;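 note: cell-free assay with purified firefly luciferase at 100 ng per well in PBS; test concentration not given here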
Sequence of Luciferin 4-monooxygenase (Photinus pyralis) (P08659 whole entry, looked up): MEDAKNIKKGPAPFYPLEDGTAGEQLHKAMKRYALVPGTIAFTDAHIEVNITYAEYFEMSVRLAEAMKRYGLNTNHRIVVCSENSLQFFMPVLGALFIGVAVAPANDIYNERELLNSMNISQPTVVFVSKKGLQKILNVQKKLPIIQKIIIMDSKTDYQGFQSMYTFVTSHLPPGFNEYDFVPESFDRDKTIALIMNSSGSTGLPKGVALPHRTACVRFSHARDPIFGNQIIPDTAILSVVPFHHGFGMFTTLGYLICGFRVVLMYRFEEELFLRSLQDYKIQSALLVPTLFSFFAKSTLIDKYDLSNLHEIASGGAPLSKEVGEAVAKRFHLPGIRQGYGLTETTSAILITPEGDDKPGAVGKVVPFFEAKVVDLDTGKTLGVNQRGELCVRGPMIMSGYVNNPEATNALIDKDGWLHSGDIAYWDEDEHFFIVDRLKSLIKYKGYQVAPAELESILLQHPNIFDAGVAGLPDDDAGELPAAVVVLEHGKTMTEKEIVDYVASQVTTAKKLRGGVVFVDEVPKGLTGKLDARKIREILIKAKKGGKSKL

Sequence of Concanavalin-A (Canavalia ensiformis) (P02866 whole entry, looked up): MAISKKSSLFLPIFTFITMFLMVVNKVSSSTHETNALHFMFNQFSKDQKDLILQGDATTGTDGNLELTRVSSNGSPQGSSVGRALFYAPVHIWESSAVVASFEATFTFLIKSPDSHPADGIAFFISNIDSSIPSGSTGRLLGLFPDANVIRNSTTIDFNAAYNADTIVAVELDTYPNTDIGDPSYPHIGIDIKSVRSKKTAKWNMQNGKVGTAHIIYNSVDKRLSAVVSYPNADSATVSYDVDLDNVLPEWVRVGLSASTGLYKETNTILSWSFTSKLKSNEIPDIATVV
Sequence of Follistatin (Homo sapiens) (P19883 whole entry, looked up): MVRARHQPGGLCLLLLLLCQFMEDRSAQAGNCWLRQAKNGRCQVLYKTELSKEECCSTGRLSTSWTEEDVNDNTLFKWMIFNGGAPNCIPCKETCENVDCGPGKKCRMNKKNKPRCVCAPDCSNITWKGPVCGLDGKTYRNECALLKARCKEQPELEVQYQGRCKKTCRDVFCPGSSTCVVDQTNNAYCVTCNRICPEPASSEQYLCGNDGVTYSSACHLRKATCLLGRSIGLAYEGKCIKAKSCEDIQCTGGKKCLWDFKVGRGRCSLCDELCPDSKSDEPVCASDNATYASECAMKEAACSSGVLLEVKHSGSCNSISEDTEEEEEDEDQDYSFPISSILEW
Sequence of Focal adhesion kinase 1 (Homo sapiens) (Q05397 whole entry, looked up): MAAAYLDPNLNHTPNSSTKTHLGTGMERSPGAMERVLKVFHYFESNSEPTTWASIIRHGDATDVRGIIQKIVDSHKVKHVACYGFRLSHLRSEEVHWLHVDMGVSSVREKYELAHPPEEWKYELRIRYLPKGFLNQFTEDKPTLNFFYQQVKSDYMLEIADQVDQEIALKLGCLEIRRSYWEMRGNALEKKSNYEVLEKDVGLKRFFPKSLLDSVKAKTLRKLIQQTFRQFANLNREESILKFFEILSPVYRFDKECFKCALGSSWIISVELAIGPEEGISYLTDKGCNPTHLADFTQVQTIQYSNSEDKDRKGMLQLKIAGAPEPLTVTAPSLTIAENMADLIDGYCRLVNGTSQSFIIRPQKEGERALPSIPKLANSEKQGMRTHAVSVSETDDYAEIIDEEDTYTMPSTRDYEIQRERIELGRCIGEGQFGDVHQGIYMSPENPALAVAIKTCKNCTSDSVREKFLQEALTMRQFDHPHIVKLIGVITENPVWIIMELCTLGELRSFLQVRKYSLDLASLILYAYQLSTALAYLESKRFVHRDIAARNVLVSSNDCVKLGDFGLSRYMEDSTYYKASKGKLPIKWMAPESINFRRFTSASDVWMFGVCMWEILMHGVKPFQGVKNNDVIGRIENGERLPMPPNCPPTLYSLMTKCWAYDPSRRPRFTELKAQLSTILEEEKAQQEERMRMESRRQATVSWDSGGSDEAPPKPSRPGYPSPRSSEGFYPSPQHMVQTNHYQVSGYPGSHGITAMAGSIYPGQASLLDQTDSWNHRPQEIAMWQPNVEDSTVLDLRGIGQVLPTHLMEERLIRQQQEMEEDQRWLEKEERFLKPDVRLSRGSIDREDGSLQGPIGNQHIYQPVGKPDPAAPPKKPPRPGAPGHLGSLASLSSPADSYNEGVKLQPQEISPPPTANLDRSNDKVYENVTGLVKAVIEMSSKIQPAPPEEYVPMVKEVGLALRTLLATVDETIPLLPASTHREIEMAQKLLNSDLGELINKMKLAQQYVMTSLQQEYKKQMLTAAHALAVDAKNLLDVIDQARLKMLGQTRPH
Sequence of Albumin (Bos taurus) (P02769 whole entry, looked up): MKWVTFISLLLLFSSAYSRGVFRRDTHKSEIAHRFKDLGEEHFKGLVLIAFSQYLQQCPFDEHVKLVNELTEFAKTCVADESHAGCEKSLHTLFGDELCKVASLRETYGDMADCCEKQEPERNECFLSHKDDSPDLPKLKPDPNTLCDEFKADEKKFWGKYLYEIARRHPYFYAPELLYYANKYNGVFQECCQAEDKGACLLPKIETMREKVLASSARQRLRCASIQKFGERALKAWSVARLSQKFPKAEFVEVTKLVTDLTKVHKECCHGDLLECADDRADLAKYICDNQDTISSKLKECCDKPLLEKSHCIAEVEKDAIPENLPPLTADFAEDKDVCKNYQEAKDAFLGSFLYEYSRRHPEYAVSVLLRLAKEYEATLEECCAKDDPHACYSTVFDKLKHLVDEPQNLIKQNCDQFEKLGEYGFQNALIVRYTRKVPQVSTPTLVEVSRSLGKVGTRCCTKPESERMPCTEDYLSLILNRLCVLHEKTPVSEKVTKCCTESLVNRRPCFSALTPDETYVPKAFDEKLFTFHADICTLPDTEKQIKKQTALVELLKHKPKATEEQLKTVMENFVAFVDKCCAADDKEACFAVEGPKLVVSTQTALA
Sequence of Fibroblast growth factor 2 (Homo sapiens) (P09038 whole entry, looked up): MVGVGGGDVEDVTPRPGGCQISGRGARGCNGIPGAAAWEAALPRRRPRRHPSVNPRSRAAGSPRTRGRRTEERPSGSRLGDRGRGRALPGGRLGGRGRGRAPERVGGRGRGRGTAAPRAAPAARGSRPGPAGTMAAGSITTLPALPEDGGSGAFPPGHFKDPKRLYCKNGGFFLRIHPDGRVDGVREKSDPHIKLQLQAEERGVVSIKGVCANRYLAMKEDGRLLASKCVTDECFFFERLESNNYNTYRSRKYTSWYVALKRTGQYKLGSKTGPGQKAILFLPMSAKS

| Structure (SMILES) | composite z-score (Albumin (Bos taurus)) | composite Z-score [1] | composite z-score [2] | composite z-score [3] | composite z-score [4] | composite z-score [5] | composite z-score [6] | composite z-score (Sam68 (KHDRBS1)) | composite z-score [7] | composite z-score [8] | composite z-score [9] | composite z-score [10] | composite z-score [11] | composite z-score [12] | composite z-score [13] | composite z-score [14] | z-score [15] | composite z-score (Lefty1) | composite z-score [16] | z-score [17] |
| --- | --- | --- | --- | --- | --- | --- | --- | --- | --- | --- | --- | --- | --- | --- | --- | --- | --- | --- | --- | --- |
| CC(C)NC(=O)[C@@H]1c2ccccc2C(=O)N(Cc2cc(C(F)(F)F)cc(C(F)(F)F)c2)[C@H]1c1ccc(CO)cc1 | 0.52 | 1.21 (inactive) | -0.0931 | -0.0052 | 0.298 | 2.38 | 0.706 | 1.3 | 0.0933 | 1.09 | 0.913 | 1.16 | 0.528 | 0.936 | 1 | 0.507 | 1.98 | 0.312 | 0.375 | 0.487 (inactive) |
| COC(=O)[C@@]1(Cc2ccc(F)cc2)[C@H]2c3cc(C(=O)N4CCCC4)n(Cc4ccccc4)c3C[C@H]2CN1C(=O)c1ccccc1 | 0.946 | 1.06 (inactive) | 0.23 | 0.0291 | 0.793 | 2.25 | 0.65 | 0.253 | -1.32 | 0.428 | 1.66 | 0.923 | 1.08 | 0.805 | 0.724 | -0.481 | -1.23 | -0.0042 | 0.768 | 2.22 (inactive) |
| C=CCC(OC(C)=O)[C@@H]1[C@@H](N(Cc2ccc(-c3ccccc3)cc2)C(=O)c2cccc3ccccc23)c2cc(OCCCO)ccc2N1C(=O)c1ccc2ccccc2n1 (stereo not given in full) | 0.028 | -0.119 (inactive) | 0.0306 | -0.16 | 0.212 | 0.621 | 0.546 | -0.168 | 0.165 | -0.0782 | 0.952 | 0.138 | 0.16 | -0.0282 | 0.374 | 0.268 | 1.14 | 0.565 | 0.139 | -0.658 (inactive) |
| O=C1NC(=O)C2C1C=CC(C(O)c1ccc(-c3ccccc3)s1)N2Nc1ccccn1 (stereo not given) | 0.781 | -1.39 (inactive) | -0.115 | 0.11 | 0.91 | 0.978 | 1.22 | 0.105 | 0.398 | 0.83 | 0.322 | 0.642 | 0.0118 | 0.347 | 0.689 | 0.0993 | 0.291 | 0.0042 | 0.807 | -0.86 (inactive) |
| COC(=O)c1ccc(OC)c(/C=C\CC(CCc2ccccc2)OC(=O)c2ccncc2)c1 (stereo not given) | -0.805 | 0.302 (inactive) | -0.26 | -0.225 | 0.388 | 0.721 | 0.863 | 0.0029 | 1.52 | -0.363 | 0.499 | -0.235 | -0.21 | -0.358 | 1.45 | 1.23 | 1.38 | 1.01 | 0.334 | -0.912 (inactive) |
| C[C@@]1([C@@H](NC(=O)c2cccs2)c2ccc(-c3ccccc3)cc2)C[C@H]1C1CCCCC1 | 0.0881 | 0.0169 (inactive) | -0.0027 | -0.343 | 0.786 | 3.02 | -0.165 | -0.307 | -0.237 | -0.419 | -1.16 | -0.678 | 0.429 | -1.76 | -0.27 | -1.48 | -0.255 | -0.507 | -1.45 | 1.44 (inactive) |
| Cc1ccc(-c2cccc(=O)o2)cc1 | -0.682 | -1.14 (inactive) | -0.15 | -0.108 | -0.501 | 0.0688 | 0.258 | -1.39 | 0.183 | -0.413 | -1.57 | -0.935 | -0.404 | -0.551 | 0.272 | 0.156 | -0.241 | -0.33 | -0.233 | -1.23 (inactive) |
| COCCOC(=O)N1C(=O)[C@@]2(c3cc(C#Cc4ccc(OC)cc4)ccc31)[C@H](C(=O)N1CCc3cc(OC)c(OC)cc3C1)[C@H]1C(=O)O[C@H](c3ccccc3)[C@H](c3ccccc3)N1[C@@H]2c1ccc(O)cc1 | -0.237 | -0.0164 (inactive) | 0.436 | 0.357 | 0.282 | 0.853 | 0.844 | 1.28 | 0.805 | 1.16 | 1.13 | 1.21 | 0.226 | 0.753 | 1.25 | 1.17 | -0.406 | 0.606 | 0.659 | -1.35 (inactive) |
| COC(=O)[C@@]1(Cc2ccccc2)[C@H]2c3cc(C(=O)N(C)C)n(Cc4ccc(O)c(OC)c4)c3C[C@H]2CN1C(=O)c1ccccc1 | 0.955 | 0.403 (inactive) | 0.808 | -0.246 | 0.759 | 2.17 | 0.091 | 0.507 | -0.629 | 1.1 | 2.42 | 1.11 | 1.12 | 0.418 | 0.465 | -0.875 | -1.29 | -0.239 | -0.0465 | 1.19 (inactive) |
| COCC1=C([C@H](O)CCc2ccccc2)[C@H](CO)[C@@H]2C(=O)N(C)C(=O)[C@@H]2C1 | 0.218 | -0.222 (inactive) | 0.0893 | -0.0502 | 0.426 | -0.0175 | 0.0165 | 0.322 | 0.758 | -0.0605 | -0.0971 | -0.204 | 0.0647 | -0.114 | 0.191 | 0.584 | 0.982 | 0.388 | -0.368 | -1.08 (inactive) |
| COc1ccc(C(=O)Nc2ccc(CN3C(=O)[C@@]4(O[C@@H](CC(=O)N5Cc6ccccc6C[C@H]5CO)[C@H]([Si](C)(C)c5ccc(OC)cc5)[C@H]4C)c4ccccc43)cc2)cc1 | 0.604 | -0.086 (inactive) | -0.137 | -0.153 | 0.55 | 2.26 | 0.226 | 1.27 | 1.18 | 0.965 | 0.299 | 1.13 | 1.2 | 0.724 | 1.33 | 1.33 | 1.29 | 1.62 | 0.365 | 0.0093 (inactive) |
